PubChem BioAssay (NCI)
About 83,000 compounds went through this panel and 20% of them were active in at least one assay; those are over-represented in the sample as a whole.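 The test compound was applied at a single concentration to cells in 96-well plates for 48 hours, and percent growth was recorded.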 Values without a mark were called inactive. Active and inactive are the calls of the source. The calls were made as follows: active = growth percent below 10; inactive = the rest.

Key:
Experiment in all cases: NCI-60 one-dose screen, 48 h (100 = growth as untreated, 0 = no growth, -100 = all killed)
Conditions in all cases: 10 µM unless noted
SK-MEL-2 melanoma = tested on: SK-MEL-2 melanoma
SN12C renal = tested on: SN12C renal
UO-31 renal = tested on: UO-31 renal
TK-10 renal = tested on: TK-10 renal
ACHN renal = tested on: ACHN renal
CAKI-1 renal = tested on: CAKI-1 renal
A498 renal = tested on: A498 renal
SR leukemia = tested on: SR leukemia
RPMI-8226 leukemia = tested on: RPMI-8226 leukemia
OVCAR-5 ovarian = tested on: OVCAR-5 ovarian
OVCAR-4 ovarian = tested on: OVCAR-4 ovarian
SK-OV-3 ovarian = tested on: SK-OV-3 ovarian
IGROV1 ovarian = tested on: IGROV1 ovarian
OVCAR-3 ovarian = tested on: OVCAR-3 ovarian
NCI/ADR-RES ovarian = tested on: NCI/ADR-RES ovarian
CCRF-CEM leukemia = tested on: CCRF-CEM leukemia
MOLT-4 leukemia = tested on: MOLT-4 leukemia
OVCAR-8 ovarian = tested on: OVCAR-8 ovarian
HS 578T breast = tested on: HS 578T breast

SMILES	growth (SK-MEL-2 melanoma)	growth (SN12C renal)	growth (UO-31 renal)	growth (TK-10 renal)	growth (ACHN renal)	growth (CAKI-1 renal)	growth (A498 renal)	growth (SR leukemia)	growth (RPMI-8226 leukemia)	growth (OVCAR-5 ovarian)	growth (OVCAR-4 ovarian)	growth (SK-OV-3 ovarian)	growth (IGROV1 ovarian)	growth (OVCAR-3 ovarian)	growth (NCI/ADR-RES ovarian)	growth (CCRF-CEM leukemia)	growth (MOLT-4 leukemia)	growth (OVCAR-8 ovarian)	growth (HS 578T breast)
O=c1c(CNc2ccc(S(=O)(=O)Nc3nccs3)cc2)coc2ccccc12	98.1%	99.1%	82.2%	103%	94.2%	98.5%	112%	94.7%	92.1%	92.8%	99.9%	102%	101%	110%	102%	–	–	–	–
CC(C)(C)c1cc(-n2c(-c3ccc(Cl)cc3)nc3cc(C(=O)Nc4ccc(Cl)cc4)ccc32)n[nH]1	75.8%	66.9%	28.5%	50.8%	38.4%	32%	48%	70.3%	51.1%	93%	56.4%	99.8%	40.3%	45.8%	40.4%	62.5%	45.7%	61.6%	55.8%
COc1cc(-c2cc(-c3nc4ccccc4[nH]3)[nH]n2)cc(OC)c1OC	47.4%	65.8%	39.8%	70.3%	39.3%	38.8%	17.2%	11.1%	-24.9% (active)	93.9%	44.3%	42.4%	47.4%	33.8%	36.2%	–	–	–	–
OCC12CCCC(CO)(COC1)C2O (configuration not stated)	117%	101%	91.1%	113%	103%	–	97.9%	116%	103%	106%	104%	102%	116%	117%	97.3%	-57.2% (active)	126%	109%	115%
O=C(CI)Nc1ccc(O)c2ccccc12	-1.68% (active)	-34.9% (active)	-28.7% (active)	-34% (active)	6.99% (active)	–	95%	-1.5% (active)	-18.8% (active)	18.5%	26.6%	77.5%	-15.5% (active)	-29.5% (active)	-15.1% (active)	-26.7% (active)	-23.6% (active)	-22.9% (active)	33.2%
OCCNc1nc(Nc2ccc(Cl)c(Cl)c2)nc2ccccc12	64.1%	37.2%	47.6%	50%	59.7%	–	47%	3.46% (active)	30.7%	78.3%	44.8%	62.8%	39.1%	48.2%	–	15.7%	6.93% (active)	37.5%	53.3%
COc1ccc2c(c1)C/C(=C\c1cc(-c3cc(OC)c(OC)c(OC)c3)n[nH]1)C2=O	94.7%	92.8%	76.6%	111%	81.7%	84.3%	87.4%	57.8%	52.8%	97.5%	82.2%	102%	106%	93.6%	83.4%	–	–	–	91.8%
COc1ccc2nc(-c3cc(-c4cc(OC)c(OC)c(OC)c4)n[nH]3)[nH]c2c1	-29.9% (active)	21%	-1.85% (active)	31.7%	21.5%	26.8%	15.5%	13.8%	-50.6% (active)	58.8%	-21.9% (active)	33.8%	18.7%	-29% (active)	-0.97% (active)	–	–	–	–
COc1cc(-c2cc(-c3nc4cc(Cl)c(Cl)cc4[nH]3)[nH]n2)cc(OC)c1OC	86.5%	69.7%	43.2%	107%	46.8%	84.6%	67.4%	54.5%	-7.57% (active)	101%	52.5%	104%	–	52.2%	39.1%	–	–	–	–
